Results reported in PubChem BioAssay AID602314 (ICCB-Longwood Screening Facility, Harvard Medical School, 2012).
Screen size: about 84,000 compounds; about 110 (0.13%) were called active. Cut-off read from the data, not from the text of the source: active = inhibition above about 30% (passing the limit was not always enough); inactive = the rest. Many of the other results were omitted from the sample, so actives are more common in it than they were.

Test system: MgrA (MarR family transcriptional regulator), Staphylococcus aureus Newman
Test: S. aureus MgrA activity modulators, primary screen, biochemical, S. aureus Newman, fluorescence polarization (AID 602314);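 note: 0% = protein plus DNA without compound and 100% = DNA alone without protein; higher means less MgrA bound to DNA so lower polarization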
Conditions: MgrA-DNA binding, hits give high values, concentration not given here

Structure (SMILES)	inhibition
Cn1c([O-])c([N+](C)(C)C)c(=O)n(C)c1=O	0.5% (inactive)
O=C1CC(c2cccc(Br)c2)c2c(c3ccccc3oc2=O)O1 (stereo not given)	13.6% (inactive)
CN1CCc2c(c(S)[nH]c(=S)c2C#N)C1	77.6% (active)
NC1=C(C(=O)OCc2ccccc2)C2(C(=O)Nc3ccc(Br)cc32)c2c(c3ccccc3oc2=O)O1 (stereo not given)	-0.3% (inactive)
O=C1NC(=O)C(C2(C3C(=O)NC(=O)NC3=O)C(=O)Nc3ccccc32)C(=O)N1	1.5% (inactive)
O=C1CSC(c2ccccc2)c2c(-c3ccccc3)nn(-c3ccccc3)c2N1 (stereo not given)	-0.55% (inactive)
CCN1C(=O)/C(=C/C=C/c2ccco2)C(=O)NC1=S	66.7% (active)
CCn1cc(C=C(C#N)C#N)c2ccccc21	-2.65% (inactive)
COc1cccc(N2C(=O)/C(=C/c3ccsc3)C(=O)NC2=S)c1	18.1% (inactive)
CCN(CC)P1(=S)OC(C)(C)CC1(C)O (stereo not given)	0.3% (inactive)
